About 4,500 (1.3%) of roughly 340,000 compounds were called active. A call without a number means that no potency is given here. Not shown: some 5% with an inconclusive outcome. Calls come from the whole dose curve; as a rule, active = well fitted inhibition curve with a large enough effect; inconclusive = small, poorly fitted or top-dose-only effect, or another doubt; inactive = no such curve, though single readings can be large or run the other way. For the sample, actives were picked, then their nearest neighbours and some compounds at random.
Potency is the fitted concentration of half-maximal effect.

The assay deals with DNA polymerase beta (Homo sapiens) (UniProt P06746). Description: qHTS Assay for Inhibitors of DNA Polymerase Beta. The conditions noted are these: Pol beta primer extension/strand displacement, fluorescence kinetic; series mostly up to 114 µM. The procedure, abridged: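 Human Pol beta at 10 nM; strand-displacement substrate 50 nM final. Compound exposure 15 min at room temperature before start, reaction 10 min at room temperature.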
As for `CC1=C(C)C(=O)OC(C(C)C2CCC3C4CC=C5CC(OC6OC(COC7OC(CO)C(O)C(O)C7O)C(O)C(O)C6O)CC(O)C5(C)C4CCC23C)C1` (stereo not given), the Potency result was “inactive”.
Consider `CC(C)(C)c1ccc(C(=O)NCC(c2ccco2)S(=O)(=O)c2ccc(F)cc2)cc1` (stereo not given), for which the Potency entry was “inactive”.
Next, `COc1ccc(-c2nc3ccc(C(=O)NCc4ccc(C)cc4)cc3nc2-c2ccc(OC)cc2)cc1`: “inactive”.
Next, `O=C(COc1ccc(Cl)cc1)Nc1ccccc1CO`: “inactive”; `CCCCN(CCCNC(=O)c1cc(Nc2ccccc2OC)nc2ccccc12)c1ccccc1`: “inactive”; `Cc1cc(=O)n2[nH]c(-c3cccc(Cl)c3)cc2n1`: “inactive”.
`CCC(C)NC(=O)C1c2ccccc2Oc2ccccc21` (stereo not given): the Potency entry is “inactive”.
Next, `COC(=O)COc1ccc2c(c1C)O/C(=C\c1ccco1)C2=O`: 50.1 µM (active); `COc1ccccc1CNc1ccc(-c2nc(-c3ccccc3C)no2)cc1[N+](=O)[O-]`: “inactive”.
Take `Cc1cc(F)ccc1NS(=O)(=O)c1ccc(-n2cccn2)cc1`: the Potency result is “inactive”.
For `Cc1ccc(Nc2c(-c3ccc(C)cc3)nc3cnccn23)cc1`, the Potency entry is “inactive”.
The result for `Cc1cccc(C2CC(=O)Oc3c2c(=O)n(C)c2ccccc32)c1` (stereo not given) reads “inactive”.
Turning to `CC(C)c1nc2oc3c(N4CCN(C)CC4)ncnc3c2c2c1CCC2`, the Potency is 12.6 µM (active).
The result for `C=Cc1ccc(Cn2c(C(=O)O)c(CNC3CCCC3)c3ccc(C)cc32)cc1` reads “inactive”; that for `CCOc1ccc(Nc2nc3c(S(=O)(=O)c4cccc(Cl)c4)nnn3c3ccsc23)cc1`, “inactive”; that for `Cc1cc(C)cc(N(CC(=O)NCCSCc2ccco2)S(C)(=O)=O)c1`, “inactive”.
As to `CC(/C=N/NC(=O)c1cc(-c2ccc3ccccc3c2)n[nH]1)=C\c1ccco1`, the Potency is 12.6 µM (active).
The result for `S=C(NCc1ccc2c(c1)OCO2)NCc1ccco1` reads “inactive”.
Next, `CCN(CC)CCOc1ccc2c(c1)C(=NNC(=O)c1ccccn1)c1cc(OCCN(CC)CC)ccc1-2`: 2.82 µM (active); `O=C(C1CCC(Cn2c(=O)c3sccc3n(Cc3ccccc3F)c2=O)CC1)N1CCCCC1` (stereo not given): “inactive”; `CCOc1cccc(CC(=O)N2CCc3c([nH]c4ccccc34)C2c2ccc(OC)cc2)c1OCC` (stereo not given): “inactive”.
As for `Cc1ccc(-c2nnc(SCC(=O)NCc3ccccc3)nc2-c2ccc(C)cc2)cc1`, the Potency result was “inactive”.
For the compound `COc1ccc(S(=O)(=O)c2cn(C)c3cc(N4CCCCC4)c(F)cc3c2=O)cc1`, the Potency result was “inactive”.
Consider `Cc1ccc2nc(-c3ccc(O)cc3)c(Nc3ccc4c(c3)OCO4)n2c1`, for which the Potency result was “inactive”.
In the case of `CCOc1ccccc1C(=O)NC1(C(F)(F)F)C(=O)Nc2c1c(=O)[nH]c(=O)n2-c1ccc(F)cc1` (stereo not given), the Potency entry is “inactive”.
For `COc1ccc(NC(=O)c2ccco2)cc1NC(=O)COc1ccc(C)c(C)c1`, the Potency was 11.2 µM (active).
The result for `Cc1cccc(NC(c2cccc(F)c2)c2ccc3ccc(C)nc3c2O)n1` (stereo not given) reads “inactive”; that for `COc1ccc(Cl)cc1NC(=O)c1cccc(N2C(=O)C3CC=CCC3C2=O)c1` (stereo not given), “inactive”; that for `CCOC(=O)CCc1c(C)c2ccc(OCc3nn[nH]n3)c(C)c2oc1=O`, “inactive”.
The result for `CCC1C/C(=C/c2cccs2)C(=O)/C(=C/c2cccs2)C1` (stereo not given) reads “inactive”.
Regarding `COC/C=C/C1=CC2=CC(=O)C(C)(OC(=O)CCC(=O)OC)C(=O)C2=CO1` (stereo not given), the Potency is 39.8 µM (active).
Next, `CCOC(=O)c1c(C)oc2nc(C)nc(N3CCN(c4ccc(OC)cc4)CC3)c12`: “inactive”.
The result for `Cc1nn(-c2ccc(N3CCCCC3)nn2)c(C)c1CCC(=O)NCc1ccc(F)cc1` reads “inactive”; that for `COC(=O)c1ccc2c(c1)N(CC(=O)Nc1ccc(C)c(C)c1)C(=O)c1ccccc1S2`, “inactive”.
The result for `Cc1ccc(C)n1C(Cc1ccccc1)C(=O)O` (stereo not given) reads 10 µM (active); that for `O=C(Nc1cccc(Cl)c1)c1csnn1`, “inactive”; that for `CC(C)(C)c1ccc(C(=O)NCC(c2ccc(Cl)cc2)N2CCOCC2)cc1` (stereo not given), “inactive”.
On to `O=C(COC(=O)CNC(=O)c1ccco1)Nc1ccc(F)cc1`, for which the Potency entry was “inactive”.
The result for `Cc1nc2c(c(=O)n1Cc1ccco1)c1nc3ccccc3nc1n2Cc1ccccc1` reads 20 µM (active).
Next, `CCN(CCCNC(=O)CSc1cc(=O)n(C)c2cc(Cl)ccc12)c1cccc(C)c1`: “inactive”; `CCCN(CCC)C(=O)C1CCCN(c2ncnc3c2nc2n3CCCCC2)C1` (stereo not given): “inactive”; `C/C(=N\Nc1ncc(Cl)cc1Cl)c1ccc(S(=O)(=O)NCc2ccco2)cc1`: “inactive”.
The result for `COc1ccc(C2=NC(c3ccncc3)=Nc3ccc(Br)cc3N2)cc1` reads “inactive”; that for `Cc1cccc(NC(=O)/C(=C\c2ccco2)NC(=O)c2ccccc2)c1`, “inactive”; that for `O=C(CC1N=C2c3ccccc3N=C(SCc3ccccc3Cl)N2C1=O)NCc1ccco1` (stereo not given), 12.6 µM (active).
Regarding `O=c1[nH]c2ccccc2n2c(-c3ccccc3)nnc12`, the Potency was 39.8 µM (active).
Next, `Cn1c(SCC(=O)N/N=C/c2ccc(O)c(O)c2)nc2ccccc21`: “inactive”.
Next, `Cc1cccc(NC(=O)CSc2nc(-c3ccco3)cc(C(F)(F)F)n2)c1C`: “inactive”.
Regarding `O=C(NC(=O)c1ccc(Cl)c(Cl)c1)OC1CCS(=O)(=O)C1` (stereo not given), the Potency is 89.1 µM (active).
Next, `COc1ccc(N2CCN(S(=O)(=O)c3ccc4c(c3)N(C(C)=O)CCO4)CC2)cc1`: “inactive”; `COc1ccc2c(c1)Cc1sc(NC(=O)c3ccccc3Br)nc1-2`: “inactive”; `O=C(CSc1nccn1C1CCCC1)Nc1cc(C(F)(F)F)ccc1Cl`: “inactive”.
The result for `Cc1ccccc1C(=O)Nc1nnc(S(=O)(=O)N(C)c2ccc(Cl)cc2)s1` reads “inactive”.
`Cc1c(C(=O)N2CCCC2)oc2c1-c1nn(CC(=O)NCc3ccc(OC(C)C)cc3)cc1CC2`: the Potency result was “inactive”.
Next, `Cc1ccc(Cl)cc1NC(=O)Cc1ccc(-n2c(C)nc3cccnc32)cc1`: “inactive”; `Cc1ccc2onc(CC(=O)N3CCN(c4ccc(Cl)cc4)CC3)c2c1`: “inactive”; `O=C(CSC1=NCCS1)Nc1nc(-c2ccccc2)cs1`: “inactive”.
Next, `COc1ccc(/C=N/NC(=O)c2ccc3c(c2)OCCO3)c(OC)c1`: “inactive”; `CC(C)(C)C1C/C(=C/c2ccco2)C(=O)/C(=C/c2ccco2)C1` (stereo not given): 10 µM (active); `CCCc1cc(=O)n2[nH]c(NCc3ccc(CC)cc3)nc2n1`: “inactive”.
Next, `CCc1ccccc1NC(=O)Cn1c(=O)n(-c2cccc(C)c2)c(=O)c2c1c1cc(OC)ccc1n2C`: “inactive”; `CCN(CC)CCOC(=O)c1ccc(NC(=O)CNC(=O)c2ccccc2)cc1`: “inactive”; `Cc1nc2ccc(C(=O)N/N=C/c3ccc(O)cc3)cc2[nH]1`: 17.8 µM (active).
Take `COc1cccc(CNC(=O)c2ccc3c(c2)N(Cc2ccc(C(F)(F)F)cc2)C(=O)c2ccccc2S3)c1OC`: the Potency result was “inactive”.
The result for `CCOC(=O)C(Cc1ccc(N)cc1)N1C(=O)c2ccccc2C1=O` (stereo not given) reads “inactive”; that for `Cc1cc(/C=C2\SC(=Nc3ccc(N4CCOCC4)cc3)N(C)C2=O)c(C)n1-c1cccnc1`, “inactive”.
Take `Cc1c(Cl)cnc(NC(=O)COC(=O)c2ccc(S(=O)(=O)NCc3ccco3)cc2)c1Cl`: the Potency is 31.6 µM (active).
In the case of `O=C(CSc1nccn1-c1ccc(F)cc1)Nc1cccc2ccccc12`, the Potency entry is “inactive”.
Next, `O=C(N/N=C/c1ccccn1)c1ccc(S(=O)(=O)N2CCCCCC2)cc1`: 20 µM (active).
Turning to `O=C1CCCC(O)=C1N=Nc1ccc2ncsc2c1`, the Potency is 35.5 µM (active).
Next, `C/C(=N\NS(=O)(=O)c1ccc(Br)cc1)c1cccs1`: “inactive”; `CCC1=Nc2cc(C(=O)NCC(C)c3ccccc3)ccc2Sc2ccc(C)cc21` (stereo not given): “inactive”; `C/C(=N\NC(=O)Cc1ccc(Cl)cc1)c1ccccn1`: “inactive”.
The result for `O=S(=O)(NCC1OCCc2ccccc21)c1ccccc1` (stereo not given) reads “inactive”; that for `CN1c2ccc(Cl)cc2-c2nc(SCC(=O)Nc3cc(F)ccc3F)ncc2S1(=O)=O`, “inactive”; that for `CCc1ccc(NC(=O)Cn2c(=O)n(CCC(=O)NCc3ccc4c(c3)OCO4)c(=O)c3ccccc32)cc1`, “inactive”.
As to `COc1cccc(CNC(=O)CCc2nc(-c3ccc(C)cc3)no2)c1`, the Potency entry was “inactive”.
Next, `CC1CCN(S(=O)(=O)c2ccc(NC(=O)C3CC(=O)N(c4ccccc4)C3)cc2)CC1` (stereo not given): “inactive”; `CC(C)c1ccc(C(=O)OC2CCOC2=O)cc1` (stereo not given): 20 µM (active).
The result for `Cc1c(CCC(=O)O)c(=O)oc2cc(OCc3ccc(Br)cc3)ccc12` reads “inactive”; that for `CCOCCn1c(-c2ccccc2)nc2ccccc21`, “inactive”.
The result for `COc1ccc(C)cc1NC(=O)C(=O)NCCc1sc(-c2cccc(C)c2)nc1C` reads “inactive”; that for `CC(=O)Nc1ccc(S(=O)(=O)N2CCN(c3ccccc3)CC2)cc1`, “inactive”; that for `Cc1ccc(Nc2cc(=O)n(C3CCCCC3)c(=O)[nH]2)cc1C`, 56.2 µM (active).
Consider `CCCn1c2ccccc2c2cnn(CC(=O)N3CCCC(C(=O)OCC)C3)c(=O)c21` (stereo not given), for which the Potency result was “inactive”.
In the case of `CCOC(=O)c1c(NC(=O)CSc2cn(CCNC(=O)c3cccc(C(F)(F)F)c3)c3ccccc23)sc2c1CCC2`, the Potency entry was “inactive”.
The result for `CCC(=O)N1CCc2cc(S(=O)(=O)NC(C(=O)Nc3ccc(C(C)=O)cc3)C(C)C)ccc21` (stereo not given) reads “inactive”; that for `COc1ccc(C(=O)Nc2cc(C)ccc2NC(=O)COc2ccccc2)cc1`, “inactive”; that for `O=C(O)c1ccc2c(c1)C(=O)N(NC(=O)c1ccc(O)cc1)C2=O`, “inactive”.
The result for `COc1ccc(N(Cc2cc3cc(OC)ccc3[nH]c2=O)S(C)(=O)=O)cc1` reads 4.47 µM (active); that for `O=c1c2ccccc2oc2nc(C3CCCCC3)n(Cc3ccco3)c(=O)c12`, “inactive”.
Next, `Cc1ccc(-c2nc3cccc(C)n3c2Nc2ccc3c(c2)OCCO3)cc1`: “inactive”; `Cc1ccccc1CNC(=O)CCCn1nc(C)c2sc3ccccc3c2c1=O`: “inactive”; `Cc1ccc(CSc2nc3cccnc3n2Cc2ccc(C(=O)NC3CC3)cc2)cc1`: “inactive”.
Regarding `COc1ccc(OC)c(CNC(=O)CN2C(=O)CCn3nc(-c4cn(C)c5ccccc45)cc32)c1`, the Potency entry is “inactive”.
In the case of `COc1ccc(OC)c(NC(=O)CSc2nc3ccccc3nc2N2CCCCC2)c1`, the Potency result is “inactive”.
Next, `O=C(COC(=O)c1cc(S(=O)(=O)N2CCCCC2)ccc1Cl)NCc1ccco1`: “inactive”; `NC(=O)c1c(NC(=O)CSc2nnc(-c3ccco3)n2N)sc2c1CCCC2`: 39.8 µM (active).
Next, `O=C(CNS(=O)(=O)c1cccs1)N1CCN(c2ccccc2Cl)CC1`: “inactive”.
The result for `CCC(CC)c1nnc(NC(=O)/C=C/c2ccco2)s1` reads “inactive”.

For the origin of these results see PubChem BioAssay AID485314 (National Center for Advancing Translational Sciences (NCATS), 2010).
